Laboratory results reported in PubChem BioAssay AID1159580 (chemical genetic matrix, 2015).
Hit rate of the full screen: of about 5,500 compounds, about 2,000 (36%) were called active. Roughly 18% stayed inconclusive and do not appear here. Cut-off read from the data, not from the text of the source: active = normalized growth mostly below about 0.91 (no sharp cut-off); inconclusive = no clear call, values can overlap the other calls; inactive = mostly above about 0.92. The list shows a part of the results.

Test: chemical genetic growth profiling, strain panel (AID 1159580);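 note: tested at 20 µM; growth read once vehicle control cultures reached saturation at 30 °C; 1 = growth at the plate median or of vehicle wells; lower values mean less growth of the strain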
Conditions: S. cerevisiae deletion strains, growth OD

Measured: normalized growth

Cn1c([N+](=O)[O-])cnc1COC(N)=O
inactive: locus YAL013W, strain DEP1, active compounds read low 1.01 | locus YAL021C, strain ccr4, active compounds read low 1.01 | locus YAL026C, strain drs2, active compounds read low 1.02 | locus YAL030W, strain snc1, active compounds read low 1 | locus YBL061C, strain skt5, active compounds read low 1.01 | locus YBR009C, strain hhf1, active compounds read low 0.978 | locus YBR021W, strain FUR4, active compounds read low 1.02 | locus YBR023C, strain chs3, active compounds read low 1.01 | locus YBR171W, strain sec66, active compounds read low 1.01 | locus YBR229C, strain ROT2, active compounds read low 1.01 | locus YBR231C, strain swc5, active compounds read low 0.992 | locus YBR279W, strain paf1, active compounds read low 1 | locus YCL011C, strain gbp2, active compounds read low 1.01 | locus YCL016C, strain dcc1, active compounds read low 1.01 | locus YCL029C, strain bik1, active compounds read low 0.993 | locus YCL069W, strain vba3, active compounds read low 0.987 | locus YCR088W, strain abp1, active compounds read low 1.01 | locus YDL005C, strain med2, active compounds read low 1.01 | locus YDL035C, strain GPR1, active compounds read low 1.02 | locus YDL040C, strain nat1, active compounds read low 0.997 | locus YDL074C, strain BRE1, active compounds read low 1.02 | locus YDL101C, strain DUN1, active compounds read low 1.02 | locus YDL134C, strain PPH21, active compounds read low 1 | locus YDL185W, strain tfp1, active compounds read low 0.978 | locus YDL192W, strain arf1, active compounds read low 0.984 | locus YDR001C, strain nth1, active compounds read low 1 | locus YDR069C, strain doa4, active compounds read low 0.984 | locus YDR101C, strain arx1, active compounds read low 0.986 | locus YDR137W, strain rgp1, active compounds read low 1.04 | locus YDR150W, strain NUM1, active compounds read low 1 | locus YDR159W, strain sac3, active compounds read low 0.983 | locus YDR162C, strain NBP2, active compounds read low 1.01 | locus YDR195W, strain ref2 1.01 | locus YDR297W, strain sur2, active compounds read low 1.02 | locus YDR318W, strain mcm21, active compounds read low 0.985 | locus YDR334W, strain swr1, active compounds read low 1 | locus YDR335W, strain msn5, active compounds read low 1.01 | locus YDR388W, active compounds read low 0.992 | locus YDR392W, strain spt3, active compounds read low 1.04 | locus YDR502C, strain sam2, active compounds read low 0.989 | locus YEL003W, strain gim4, active compounds read low 0.999 | locus YEL037C, strain rad23, active compounds read low 0.998 | locus YEL061C, strain CIN8 (second series), active compounds read low 1 | locus YEL061C, strain CIN8, active compounds read low 1.01 | locus YER015W, strain faa2, active compounds read low 1.01 | locus YER016W, strain bim1, active compounds read low 1.02 | locus YER110C, active compounds read low 0.988 | locus YER111C, strain swi4, active compounds read low 0.998 | locus YER155C, strain BEM2 (second series), active compounds read low 1.02 | locus YER155C, strain BEM2, active compounds read low 1 | locus YER167W, strain BCK2, active compounds read low 1.01 | locus YFR010W, strain ubp6, active compounds read low 0.983 | locus YGL078C, strain dbp3, active compounds read low 0.987 | locus YGL086W, strain mad1, active compounds read low 0.998 | locus YGL167C, strain pmr1, active compounds read low 1 | locus YGL173C, strain kem1, active compounds read low 1 | locus YGL227W, strain vid30, active compounds read low 1.01 | locus YGL240W, strain doc1, active compounds read low 1 | locus YGL248W, strain PDE1, active compounds read low 1.01 | locus YGL253W, strain hxk2, active compounds read low 1.01 | locus YGR078C, strain PAC10, active compounds read low 1.01 | locus YGR135W, strain pre9, active compounds read low 0.983 | locus YGR252W, strain gcn5, active compounds read low 0.981 | locus YHR013C, strain ard1, active compounds read low 1.04 | locus YHR027C, strain rpn1, active compounds read low 1.02 | locus YHR030C, strain SLT2, active compounds read low 1.01 | locus YHR079C, strain IRE1 (second series), active compounds read low 0.991 | locus YHR079C, strain IRE1, active compounds read low 1 | locus YHR094C, strain hxt1, active compounds read low 0.986 | locus YHR129C, strain ARP1, active compounds read low 1 | locus YHR142W, strain chs7, active compounds read low 1.01 | locus YHR200W, strain rpn10, active compounds read low 0.986 | locus YIL066C, strain RNR3, active compounds read low 1.02 | locus YIL073C, strain SPO22, active compounds read low 1.03 | locus YIL125W, strain kgd1, active compounds read low 0.987 | locus YIR030C, strain dcg1, active compounds read low 0.994 | locus YJL092W, strain hpr5, active compounds read low 1.01 | locus YJL095W, strain BCK1 (second series), active compounds read low 1.01 | locus YJL095W, strain BCK1, active compounds read low 1.02 | locus YJL115W, strain asf1, active compounds read low 0.999 | locus YJL129C, strain trk1, active compounds read low 1.02 | locus YJL134W, strain LCB3, active compounds read low 1 | locus YJL154C, strain vps35, active compounds read low 1.01 | locus YJL164C, strain tpk1, active compounds read low 0.993 | locus YJL166W, strain qcr8, active compounds read low 0.988 | locus YJL168C, strain set2, active compounds read low 0.986 | locus YJL187C, strain SWE1 (second series), active compounds read low 1.02 | locus YJR043C, strain POL32, active compounds read low 1.02 | locus YJR066W, strain TOR1, active compounds read low 0.954
